Screens deposited in PubChem by National Center for Advancing Translational Sciences (NCATS).
MmCpn inh: M. maripaludis TRiC chaperonin inhibition; 330,000 tested, 0.031% active; purified Mm-Cpn ATPase, ADP Transcreener TR-FRET; Potency, µM (series often up to 76.9 µM), inactives show at the highest dose activity, negative = inhibition, most hits filed as inhibitors; also: potency is read from the fitted curve at half-maximal effect; % is scaled to controls: 0 for no effect and ±100 for the full control effect; nearly all actives have a fitted effect of over 80% in size
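TR-FRET (320 nm excitation; 590 and 665 nm emission) reports ADP made from 10 uM ATP by 25 nM enzyme; compounds were preincubated 10 min, reaction run 30 min, both at 37°C.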
PINK1 modulator: changes PINK1 expression | PINK1 immunofluorescence, high-content cytometry, 24 h | Potency, µM (doses to about 76.6 µM), inactives show top-dose activation (PINK1 increase), most hits filed as activators | 410,000 tested, 0.2% active; active = well fitted activation curve with a large enough effect; inconclusive = small, poorly fitted or top-dose-only effect; cell line not stated here; also: potency is read from the fitted curve at half-maximal effect; % of control where 0% means no effect; nearly all actives have a fitted effect of over 65% in size
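Fluorescence from anti-PINK1 antibody, together with nuclear and cell stains, was scanned on a laser-scanning cytometer. Before staining, stable-line cells were incubated 24 hours with compounds at 5 concentrations; primary antibody 12 h at 10 degrees C.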
ALOX12 inh: blocks human arachidonate 12S-lipoxygenase; purified 12hLO, xylenol orange hydroperoxide absorbance; 580,000 tested, 1.1% active; P18054; Potency, µM (highest dose often 108 µM), inactives show top-dose activity change, negative = inhibition, actives largely listed as inhibitors; also: potency is read from the fitted curve at half-maximal effect; % is scaled to controls: 0 for no effect and ±100 for the full control effect
Target sequence (P18054 whole entry, looked up): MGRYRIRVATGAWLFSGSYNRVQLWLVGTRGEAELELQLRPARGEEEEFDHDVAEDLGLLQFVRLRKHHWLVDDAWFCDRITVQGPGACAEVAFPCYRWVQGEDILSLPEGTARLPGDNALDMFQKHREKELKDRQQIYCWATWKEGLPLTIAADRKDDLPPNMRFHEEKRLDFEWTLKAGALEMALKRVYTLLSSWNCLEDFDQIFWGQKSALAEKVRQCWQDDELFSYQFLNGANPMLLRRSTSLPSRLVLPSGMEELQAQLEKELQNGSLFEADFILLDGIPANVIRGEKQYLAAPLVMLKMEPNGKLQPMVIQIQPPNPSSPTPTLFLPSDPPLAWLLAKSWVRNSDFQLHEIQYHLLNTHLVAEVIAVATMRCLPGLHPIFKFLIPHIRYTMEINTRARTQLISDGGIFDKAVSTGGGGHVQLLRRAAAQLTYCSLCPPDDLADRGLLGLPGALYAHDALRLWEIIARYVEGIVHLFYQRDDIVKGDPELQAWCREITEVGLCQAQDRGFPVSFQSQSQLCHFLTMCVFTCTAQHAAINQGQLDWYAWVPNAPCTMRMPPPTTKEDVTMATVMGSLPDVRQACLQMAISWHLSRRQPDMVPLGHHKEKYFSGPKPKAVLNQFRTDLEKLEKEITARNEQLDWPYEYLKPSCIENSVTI
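Hydroperoxide product was detected by ferrous iron/xylenol orange as the 573 to 405 nm absorbance ratio. Arachidonic acid at 40 uM (final) was turned over for 30 min at room temperature by 150 nM human 12hLO, pH 7.0 Hepes buffer, after 15 min compound preincubation.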
S-ASM inh: human S-ASM enzyme inhibition | 340,000 tested, 0.006% active | Potency, µM (doses to about 57.5 µM), for the others: at the top dose activity change, negative = inhibition, usual class: inhibitors | P17405 | AID 504937 | placental ASM, HMU-PC fluorogenic substrate, 60 min; also: potency is read from the fitted curve at half-maximal effect
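Human placenta-derived ASM preincubated with compound 10 min at room temperature, then reacted with 9 uM (final) fluorogenic HMU-PC substrate for 60 min at 37 C. Stop solution raises pH to 10; fluorescence read at Ex 386/Em 447 nm.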
CCT modulator: modulators of cytosolic chaperonin (CCT/TRiC) activity; activity change, % (concentration not given with the values), hits read low; 360,000 tested, 0.3% active; AID 651819; purified chaperonin ATPase assay, HTRF ADP detection, 30 min; in the data active = activity change below about -30%; also: % is scaled to controls: 0 for no effect and ±100 for the full control effect
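We incubate TRiC, 40 or 20 nM final, with library compounds at 76 uM and 10 uM ATP for 30 min at 37 °C. ADP formed is detected with Transcreener HTRF reagents after 30 min at room temperature.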
p53 reactivation: mutant p53 re-activation in reporter cells; H1299 p53-A138V BP100-luciferase reporter, luminescence, 24 h; Potency, µM (doses to about 92.2 µM), without a hit: at the top dose activity change, positive = activation, hits mostly activators; 320,000 tested, 0.063% active; AID 504706; also: potency is read from the fitted curve at half-maximal effect; % of control where 0% means no effect; nearly all actives have a fitted effect of over 45% in size
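H1299 (p53-null), stable ts p53-A138V + BP100-Luc; 1000 cells/well, Opti-MEM/10% FBS; cpd 4 pt, 1:5; 24 h, 37 deg C, 5% CO2; detection reagent 10 min RT; luminescence.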
The depositor's hits bear a star; u = inconclusive; x = no result given; ! = not active in a repeat; [ ] = remark or other dose. Shown are actives, neighbours in structure and some others; about 1.4% of the full set was active somewhere. Unless noted, calls follow the shape of the dose curve; as a rule, active = well fitted curve in the direction sought with a large enough effect; inconclusive = small, poorly fitted or top-dose-only effect, or another doubt; inactive = no such curve, though single readings can be large; an effect the other way counts as inactive or inconclusive.

SMILES	MmCpn inh	PINK1 modulator	ALOX12 inh	S-ASM inh	CCT modulator	p53 reactivation
CCOc1cc(C(=O)Nc2cnccn2)cc(OCC)c1OCC	1%	14µM*	2%	-2%	-7	-1%
NC(=O)CCN(C(=O)c1ccc(Br)cc1)c1ccc(F)cc1	x	x	1%	x	x	x
COc1ccc(-c2noc3c2-c2nc(-c4c(F)cccc4F)sc2CC3)cc1	-11%	2%	u	-1%	-1	x
Cc1ccc(-c2nc3ccc(Br)cn3c2Cc2ccsc2)cc1	x	8%	3.2µM*	x	1	x
CC1Sc2ccc(C(=O)NCc3ccccn3)cc2NC1=O (configuration not stated)	0%	-1%	-23%	0%	-4	11%
O=C1ON=C(c2ccccc2)/C1=C/c1ccc(-c2ccccc2[N+](=O)[O-])o1	1%	-6%	4µM*	-3%	1	-30%
COc1ccccc1NC(=O)Cc1csc(NC(=S)Nc2ccc(C)cc2)n1	-3%	-7%[38.3 µM]	10µM*	-2%	-1	15%
CC(Oc1ccccc1)C(=O)N1CCC2(CC1)NC(=O)N(c1ccccc1Cl)N2 (configuration not stated)	x	x	1.4µM*	x	x	x
CC(C)(C)C1CCC(=NNC(=O)Cc2ccccc2)CC1 (configuration not stated)	x	x	41%	x	x	x
O=C(CN1C(=O)c2ccccc2S1(=O)=O)c1ccc(Cl)cc1Cl	x	1%	8.9µM*!	0%	-8	x
CCn1c(-c2csc(C(C)C)c2)n[nH]c1=S	2%	0%	u	6%	0	-2%
Cc1nn(-c2nc3ccccc3s2)c(N)c1-c1ccc(Cl)cc1	2%	0%	0%	-9%	0	u
O=C(CSc1ccc(-c2ccco2)nn1)NCc1ccc(F)cc1	-7%	2%	-10%	-1%	-1	-7%
OCC1(Cc2ccccc2)CCN(C2CCN(c3ccc(F)c(F)c3)CC2)CC1	2%	3%	50µM*	4%	-2	1%
CCOC(=O)c1sc(N2C(=O)C(O)=C(C(=O)c3ccco3)C2c2cccc([N+](=O)[O-])c2)nc1C (configuration not stated)	-3%	-1%	45µM*	4%	0	-10%
CCn1c(C)c(CCC(=O)NCc2cccc(OC)c2)c(=O)n2nc(-c3ccccc3OC)cc12	x	x	7%	x	x	x
Cc1cccc(NC(=S)/N=C(\N)Nc2nc(C)c3ccccc3n2)c1	u	2%	u	-9%	-3	u
O=S(=O)(c1cc(O)ccc1O)c1cccc2c(S(=O)(=O)c3cc(O)ccc3O)cccc12	0%	1%	32µM*	u	-1	-4%
CCc1cccc2c(C(=O)CN3CCN(C(C)C(=O)NC4CC4)CC3)c[nH]c12 (configuration not stated)	x	x	-6%	x	x	x
CCCCc1nc(NCCN2CCOCC2)c(C#N)c2c1CCCC2	x	x	-24%	x	x	x
CC(C)c1ccccc1NC(=S)NC(=O)C1CCCCC1	1%	10%	16µM*	-2%	-2	3%
Cn1c(C=C(C#N)C#N)ccc1-c1ccc(Cl)cc1	x	x	-2%	x	x	x
CCN(CC)C(=O)C(Sc1nnnn1-c1c(C)cccc1C)c1ccccc1 (configuration not stated)	x	x	-13%	x	x	x
O=C(CSc1nnc(-c2ccncc2)o1)Nc1cc(F)ccc1F	0%	-1%	159%	1%	-119*	u
CCOC(=O)c1[nH]c(C)c(C(=O)OC)c1C	-1%	-1%	210%	-3%	-1	8%
Cc1cc(NS(=O)(=O)c2ccc(NC(=S)NC(=O)c3ccncc3)cc2)no1	1%	-1%	-20%	5%	-3	1%
CC(C)CC1=C/C(=C/c2ccc(-c3ccccc3)o2)C(=O)O1	0%	-1%	13µM*	204%	-4	11%
S=c1[nH]c(-c2ccc(Cl)cc2Cl)cs1	x	x	13µM*	x	x	x
